From PubChem BioAssay (Tox21)
Inconclusive results are not listed. Entries that show only a call come without a potency. The source made the active and inactive calls. The call rests on the fitted dose curve; in most records, active means well fitted curve in the direction sought with a large enough effect in the repeat runs; inconclusive means weak or mixed curves; inactive means no such curve, though single readings can be large; an effect the other way counts as inactive or inconclusive.

Experiments:
[1] = target: Cytochrome P450 2C19 (Homo sapiens) (UniProt P33261); assay: Cytochrome P450 Family 2 Subfamily C Member 19 (CYP2C19) small molecule antagonists: luciferase reporter qHTS assay (AID 1671197); further: nearly all actives have a fitted effect of over 65% in size; further: potency means the concentration at half of the fitted maximal effect
Sequence of Cytochrome P450 2C19 (Homo sapiens) (P33261 whole entry, looked up): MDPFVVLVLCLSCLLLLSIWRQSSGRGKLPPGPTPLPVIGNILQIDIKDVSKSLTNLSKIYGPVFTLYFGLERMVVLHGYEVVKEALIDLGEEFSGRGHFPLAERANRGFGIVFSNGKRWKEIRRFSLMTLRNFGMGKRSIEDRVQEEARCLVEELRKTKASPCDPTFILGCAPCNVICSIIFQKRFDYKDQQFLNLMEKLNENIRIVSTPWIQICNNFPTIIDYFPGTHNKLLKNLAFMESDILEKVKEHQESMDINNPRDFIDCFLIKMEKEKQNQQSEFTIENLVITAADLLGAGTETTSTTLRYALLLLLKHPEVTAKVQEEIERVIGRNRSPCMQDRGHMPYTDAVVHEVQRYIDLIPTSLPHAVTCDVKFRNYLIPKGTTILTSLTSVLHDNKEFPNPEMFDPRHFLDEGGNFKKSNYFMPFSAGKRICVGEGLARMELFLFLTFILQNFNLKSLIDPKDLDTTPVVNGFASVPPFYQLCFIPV
In short: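 CYP2C19 P450-Glo, 1536-well qHTS. Cpd + enzyme/proluciferin substrate 10 min RT; + NADPH regen, 37C 1 h; stop with luciferin detection reagent, 20 min RT, luminescence (RLU). Pos ctrl ketoconazole.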

[2] = target: Cytochrome P450 2C9 (Homo sapiens) (UniProt P11712); assay: Cytochrome P450 Family 2 Subfamily C Member 9 (CYP2C9) small molecule antagonists: luciferase reporter qHTS assay (AID 1671198); further: nearly all actives have a fitted effect of over 50% in size; further: potency means the concentration at half of the fitted maximal effect
Sequence of Cytochrome P450 2C9 (Homo sapiens) (P11712 whole entry, looked up): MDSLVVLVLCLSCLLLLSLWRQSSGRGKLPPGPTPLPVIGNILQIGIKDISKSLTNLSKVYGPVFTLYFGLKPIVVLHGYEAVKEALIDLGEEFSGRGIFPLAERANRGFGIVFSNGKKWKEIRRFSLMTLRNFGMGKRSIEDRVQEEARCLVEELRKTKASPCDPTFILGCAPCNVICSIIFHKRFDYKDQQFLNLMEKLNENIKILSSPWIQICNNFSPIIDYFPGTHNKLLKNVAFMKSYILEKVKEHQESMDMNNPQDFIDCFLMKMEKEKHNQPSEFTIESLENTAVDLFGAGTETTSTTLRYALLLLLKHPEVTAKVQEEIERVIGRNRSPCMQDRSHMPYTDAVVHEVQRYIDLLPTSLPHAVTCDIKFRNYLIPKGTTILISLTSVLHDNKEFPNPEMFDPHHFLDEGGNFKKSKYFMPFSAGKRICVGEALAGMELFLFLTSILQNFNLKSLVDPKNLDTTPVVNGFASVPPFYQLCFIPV
In short: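 CYP2C9 activity was measured with a P450-Glo proluciferin substrate. Enzyme–substrate mix was held with compound for 10 min at room temperature, then NADPH regeneration solution was added for 1 h at 37C. Luciferin product was read as luminescence.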

[3] = target: Cytochrome P450 1A2 (Homo sapiens) (UniProt P05177); assay: Cytochrome P450 Family 1 Subfamily A Member 2 (CYP1A2) small molecule antagonists: luciferase reporter qHTS assay (AID 1671199); further: nearly all actives have a fitted effect of over 50% in size; further: potency means the concentration at half of the fitted maximal effect
Sequence of Cytochrome P450 1A2 (Homo sapiens) (P05177 whole entry, looked up): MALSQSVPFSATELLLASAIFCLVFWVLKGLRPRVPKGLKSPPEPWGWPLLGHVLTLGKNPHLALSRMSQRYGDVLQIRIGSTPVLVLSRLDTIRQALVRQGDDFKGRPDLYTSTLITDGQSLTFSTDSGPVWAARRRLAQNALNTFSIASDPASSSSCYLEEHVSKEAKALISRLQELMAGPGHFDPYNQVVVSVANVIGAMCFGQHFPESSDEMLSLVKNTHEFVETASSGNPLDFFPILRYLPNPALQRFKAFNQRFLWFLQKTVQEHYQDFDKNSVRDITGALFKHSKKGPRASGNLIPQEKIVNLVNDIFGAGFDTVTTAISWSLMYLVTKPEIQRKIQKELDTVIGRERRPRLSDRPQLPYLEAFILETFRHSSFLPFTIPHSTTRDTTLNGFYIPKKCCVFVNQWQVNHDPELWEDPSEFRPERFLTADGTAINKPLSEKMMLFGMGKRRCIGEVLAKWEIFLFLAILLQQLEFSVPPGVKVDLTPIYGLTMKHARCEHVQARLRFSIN
In short: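 CYP1A2 turnover of a luminogenic substrate was quantified after 1 h with NADPH regeneration at room temperature. Furafylline served as positive control.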

[4] = target: Voltage-gated inwardly rectifying potassium channel KCNH2 (Homo sapiens) (UniProt Q12809); assay: Human Ether-a-go-go-Related Gene (hERG) channel small molecule antagonists: fluorescence cell-based qHTS assay (AID 1671200); further: nearly all actives have a fitted effect of over 50% in size; further: potency means the concentration at half of the fitted maximal effect
Sequence of Voltage-gated inwardly rectifying potassium channel KCNH2 (Homo sapiens) (Q12809 whole entry, looked up): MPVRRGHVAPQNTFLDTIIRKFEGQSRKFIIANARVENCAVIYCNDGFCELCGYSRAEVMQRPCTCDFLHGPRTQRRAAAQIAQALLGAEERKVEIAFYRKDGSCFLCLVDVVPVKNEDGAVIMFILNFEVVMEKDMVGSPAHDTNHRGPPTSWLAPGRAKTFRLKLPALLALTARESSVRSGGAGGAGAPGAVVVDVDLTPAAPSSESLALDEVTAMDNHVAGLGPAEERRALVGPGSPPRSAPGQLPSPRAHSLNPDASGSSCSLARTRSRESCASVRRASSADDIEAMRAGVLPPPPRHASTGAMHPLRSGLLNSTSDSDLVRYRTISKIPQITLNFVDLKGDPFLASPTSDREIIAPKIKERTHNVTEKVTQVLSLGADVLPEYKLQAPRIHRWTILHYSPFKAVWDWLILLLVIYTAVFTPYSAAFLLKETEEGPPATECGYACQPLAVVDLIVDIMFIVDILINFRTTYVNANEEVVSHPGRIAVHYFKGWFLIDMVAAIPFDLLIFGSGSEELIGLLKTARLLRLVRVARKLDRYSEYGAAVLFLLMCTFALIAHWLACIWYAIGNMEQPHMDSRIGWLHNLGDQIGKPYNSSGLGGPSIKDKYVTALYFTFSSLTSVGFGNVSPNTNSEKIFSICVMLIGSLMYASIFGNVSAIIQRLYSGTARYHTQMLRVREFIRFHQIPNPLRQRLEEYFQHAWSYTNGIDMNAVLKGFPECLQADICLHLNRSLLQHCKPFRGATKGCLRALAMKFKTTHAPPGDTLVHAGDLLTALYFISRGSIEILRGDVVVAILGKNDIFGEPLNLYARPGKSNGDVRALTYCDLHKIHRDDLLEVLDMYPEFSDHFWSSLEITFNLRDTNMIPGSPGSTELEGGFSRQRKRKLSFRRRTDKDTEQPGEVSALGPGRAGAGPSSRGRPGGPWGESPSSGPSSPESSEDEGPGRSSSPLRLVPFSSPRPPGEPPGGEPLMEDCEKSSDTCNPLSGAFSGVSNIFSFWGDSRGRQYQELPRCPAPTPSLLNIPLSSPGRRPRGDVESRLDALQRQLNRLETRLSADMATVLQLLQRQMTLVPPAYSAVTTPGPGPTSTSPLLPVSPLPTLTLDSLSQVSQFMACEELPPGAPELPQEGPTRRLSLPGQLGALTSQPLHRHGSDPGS
In short: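 First, 1000 cells per well are seeded and cultured overnight at 37 C. Next, FluxOR II dye is loaded for 1 h at room temperature, protected from light. After 10 more minutes, stimulus is added and fluorescence is read.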

[5] = target: Cytochrome P450 3A4 (Homo sapiens) (UniProt P08684); assay: Cytochrome P450 Family 3 Subfamily A Member 4 (CYP3A4) small molecule antagonists: luciferase reporter qHTS assay (AID 1671201); further: series mostly up to about 120 µM; nearly all actives have a fitted effect of over 50% in size
Sequence of Cytochrome P450 3A4 (Homo sapiens) (P08684 whole entry, looked up): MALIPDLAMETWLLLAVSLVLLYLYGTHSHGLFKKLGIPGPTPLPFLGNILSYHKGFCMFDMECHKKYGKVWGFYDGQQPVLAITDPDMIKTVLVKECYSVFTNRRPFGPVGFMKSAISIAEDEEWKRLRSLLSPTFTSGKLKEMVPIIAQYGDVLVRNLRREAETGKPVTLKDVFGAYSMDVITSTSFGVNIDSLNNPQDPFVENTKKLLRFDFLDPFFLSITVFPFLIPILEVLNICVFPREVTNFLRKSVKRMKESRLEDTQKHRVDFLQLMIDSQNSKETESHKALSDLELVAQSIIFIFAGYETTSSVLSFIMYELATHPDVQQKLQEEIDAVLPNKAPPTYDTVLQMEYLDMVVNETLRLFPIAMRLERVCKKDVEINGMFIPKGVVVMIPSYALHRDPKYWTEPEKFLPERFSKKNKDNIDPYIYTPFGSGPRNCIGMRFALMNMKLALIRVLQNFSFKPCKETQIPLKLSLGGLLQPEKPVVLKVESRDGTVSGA
In short: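 Enzyme and proluciferin substrate are mixed with test chemicals for 10 min, then NADPH regeneration system drives turnover for 1 h at room temperature. A detection reagent halts the reaction; luminescence after 20 min gives relative activity.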

Row | SMILES | Potency [1] | Potency [2] | Potency [3] | Potency [4] | Potency [5]
1 | ICCc1ccccc1 | 78 µM (active) |  |  |  | 
2 | CCC(=O)O[C@]1(C(=O)SCF)[C@H](C)C[C@H]2[C@@H]3C[C@H](F)C4=CC(=O)C=C[C@]4(C)[C@@]3(F)[C@@H](O)C[C@@]21C | inactive | 4.9 µM (active) | inactive | inactive | 
3 | CCOC(=O)c1ccccc1O | inactive | inactive | inactive |  | 
4 | O=C1Nc2ccc([N+](=O)[O-])cc2C1=O | 5.63 µM (active) | 35.5 µM (active) | 22.4 µM (active) |  | 
5 | C=CC(C)(O)CC/C=C(\C)CCC=C(C)C (configuration not stated) | 17.8 µM (active) | 31.7 µM (active) | 31.7 µM (active) |  | 
6 | Oc1ccccc1C=NCc1ccccc1 | inactive | inactive | inactive | inactive | 
7 | CC1=NN(c2cc(Cl)c(S(=O)(=O)O)cc2Cl)C(=O)C1N=Nc1ccc(S(=O)(=O)O)cc1 (configuration not stated) | inactive | inactive | inactive |  | 
8 | Cc1c(-c2ccccc2)oc2c(C(=O)OCCN3CCCCC3)cccc2c1=O | inactive |  |  |  | 
9 | Cc1ccsc1C(=CCCN1CCC[C@@H](C(=O)O)C1)c1sccc1C | inactive | inactive | inactive | inactive | 
10 | Cc1cc2nc(N)sc2cc1C | 28.5 µM (active) | 35.9 µM (active) | 1.14 µM (active) |  | 
11 | Cc1ccc(C(C)C)cc1O | 1.78 µM (active) | 15.9 µM (active) | 22.4 µM (active) | inactive | 
12 | CCOC(=O)c1cc(=O)c2c(OCC(COc3cccc4oc(C(=O)OCC)cc(=O)c34)OC(=O)[C@@H](N)CCCCN)cccc2o1 | inactive | 15.5 µM (active) |  |  | 
13 | CCN1CC(CCN2CCOCC2)C(c2ccccc2)(c2ccccc2)C1=O (configuration not stated) | inactive | inactive | inactive |  | 
14 | CN1CCC[C@@H]1Cc1c[nH]c2ccc(CCS(=O)(=O)c3ccccc3)cc12 | inactive | 17.4 µM (active) | inactive |  | 
15 | COc1cc(Cl)ccc1Cl | inactive | inactive | 36.3 µM (active) | inactive | 
16 | O=C1N(c2ccccc2)c2ccccc2C1(Cc1ccncc1)Cc1ccncc1 | 2.45 µM (active) | 3.47 µM (active) | inactive | inactive | 
17 | CC(C)CCCCCCc1ccc(OCCOCCO)cc1 | inactive |  |  |  | 
18 | CCc1cc2cc(OC)c(OC)cc2c(Cc2ccccc2)n1 | 17.4 µM (active) | 15.5 µM (active) | 6.45 µM (active) |  | 
19 | CC1(C)O[C@@H]2C[C@H]3[C@@H]4CCC5=CC(=O)CC[C@]5(C)[C@@]4(F)[C@@H](O)C[C@]3(C)[C@]2(C(=O)CCl)O1 | 34.7 µM (active) | 15.5 µM (active) | inactive | inactive | 
20 | CCc1cc(Cl)c(OC)c(C(=O)NC[C@@H]2CCCN2CC)c1O | inactive | inactive | 12.9 µM (active) | 6.74 µM (active) | 
21 | CN1CCN(c2c(F)cc3c(=O)c(C(=O)O)cn(CCF)c3c2F)CC1 | inactive | inactive | inactive | inactive | 
22 | C/C(=N\O)[C@@H](C)NCC(C)(C)CN[C@H](C)/C(C)=N/O | inactive | inactive | inactive | inactive | 

Row | SMILES | Potency [1] | Potency [2] | Potency [3] | Potency [4] | Potency [5]
23 | CC1=C2[C@H](/C=C(\C)C(=O)O)CC[C@@H](C)[C@H]2CC1 | 73.7 µM (active) | 65.6 µM (active) | 65.6 µM (active) | inactive | 
24 | O=C(O)[C@@H]1CSCN1 | inactive | inactive | inactive | inactive | 
25 | CCCCCCn1c(=O)c2c(ncn2C)n(C)c1=O | 30.9 µM (active) | inactive | 15.5 µM (active) | inactive | 
26 | O=S(=O)(O)C(F)(F)F | inactive | inactive | inactive | inactive | 
27 | CC(=O)Nc1ccc(C)c(Cl)c1 | 22.4 µM (active) | inactive | 8.94 µM (active) | inactive | 
28 | OC[C@H]1O[C@@H](O[C@H]2[C@H](O)[C@@H](O)[C@H](O)O[C@@H]2CO)[C@H](O)[C@@H](O)[C@H]1O | inactive | inactive | inactive | inactive | 
29 | CC(C)=CCC[C@](C)(O)[C@@H]1CC=C(C)CC1 | 5.03 µM (active) | 31.7 µM (active) | 39.9 µM (active) |  | 
30 | Cc1ccccc1C(=O)Nc1ccc(C(=O)N2CCCC(O)c3cc(Cl)ccc32)c(C)c1 (configuration not stated) | inactive | 15.5 µM (active) | inactive |  | 
31 | COc1nc(C)nc(NC(=O)NS(=O)(=O)c2ccccc2OCCCl)n1 | inactive | inactive | 35.4 µM (active) | inactive | 
32 | CC1CN(c2ccccc2)NC1=O (configuration not stated) | 12.6 µM (active) | 20 µM (active) | 22.4 µM (active) |  | 
33 | CN(CCCN1c2ccccc2CCc2ccccc21)CC(=O)c1ccc(Cl)cc1 | 3.47 µM (active) | 15.5 µM (active) | 11 µM (active) |  | 
34 | CN(CC1(C)CCCO1)S(=O)(=O)c1ccc(Cl)c(S(N)(=O)=O)c1 (configuration not stated) | inactive | inactive | inactive | inactive | 
35 | CCCCOc1cc(C(=O)NCCN(CC)CC)c2ccccc2n1 | 34.7 µM (active) | inactive |  |  | 
36 | O=C(O)[C@@H](O)[C@H](O)[C@H](O)[C@@H](O)C(=O)O | inactive | inactive | inactive | inactive | 
37 | CCOc1ccc2nc(N)sc2c1 | 22.3 µM (active) | 31.5 µM (active) | 17.7 µM (active) |  | 
38 | CCOC(=O)COc1ccc2c(c1)CC(NCC(O)c1cccc(Cl)c1)CC2 (configuration not stated) | 45.2 µM (active) | 35.9 µM (active) | inactive | 1.39 µM (active) | inactive
39 | OCCN1CCN(CCO)CC1 | inactive | inactive | inactive | inactive | inactive
40 | Cc1ccc([N+](=O)[O-])c(N)c1 | 38.9 µM (active) | inactive | 24.6 µM (active) | inactive | inactive
41 | O=C1C=CC(=O)O1 | inactive | inactive | inactive | inactive | inactive
42 | COc1ccccc1N1CCN(CCCNc2cc(=O)n(C)c(=O)n2C)CC1 | inactive | inactive | inactive | inactive | inactive
43 | NC/C=C/C(=O)O | inactive | inactive | inactive | inactive | inactive
